# In PubChem BioAssay (NCI):
# Compounds without any hit were thinned out: in the full panel of roughly 83,000, 20% have a hit.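 Negative percent growth values reflect cell death: -40 means 40% of the cells present at the start died, and -100 means all died.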 Values without a mark were called inactive. Activity calls are given as the source filed them.
# Test system: UO-31 renal
# Assay: NCI-60 one-dose screen, 48 h (100 = growth as untreated, 0 = no growth, -100 = all killed)
# Details: 10 µM
# Description: Growth inhibition of the UO-31 human tumor cell line is measured as a screen for anti-cancer activity. Cells are grown in 96 well plates and exposed to the test compound for 48 hours. Compounds are tested at a single concentration, which is 10^-5 M for most compounds. The reported endpoint is percent growth (GI% or GIPRCNT), where numbers from 0 - 100% represent growth inhibition, and numbers from -100% - 0 represent cell death. For example, a value of 40 represents 60% growth inhibition. A value of 0 means no net growth occurred over the course of the experiment. A value of -40 indicates 40% of cells at the beginning of the experiment died by the end of the experiment. A value of -100 means all cells are dead at the end of the experiment.
# NCI-60 Human Tumor Cell Lines Screen was performed using the standard one-dose NCI protocol, which is described in more detail at https://dtp.cancer.gov/discovery_development/nci-60/default.htm.
# Compounds with GIPRCNT values below 10 were considered active. Activity score was based on GIPRCNT using the following formula: […]
# Score is 0 for GIPRCNT values of 100 or above, 50 for GIPRCNT values of 0, and 100 for GIPRCNT values of -100.
row,SMILES,growth
1,NC(=O)CC1(c2ccccc2)CCCCC1,93.1%
2,FC(F)(F)c1ccc(-c2cnc(Cl)nc2N2CCC3(CC2)OCCO3)cc1,69.5%
3,CC/C(C)=C(\C)C(=O)O,78.4%
4,COc1ccc2c(c1)N(CCO)C1=C(C(=O)OC1)C2c1cc(OC)c(OC)c(OC)c1 (stereo not given),15.2%
5,CC(=O)O[C@]1(C)CC[C@H]2[C@H](CNCCc3ccc(Cl)cc3)C(=O)O[C@@H]2C2=C(C)C(=O)C[C@H]21,78.1%
6,COc1cc(C2CC(c3ccc(Nc4ccnc5cc(Cl)ccc45)cc3)=NN2c2ccc(Cl)cc2)cc(OC)c1OC (stereo not given),18.4%
7,CN(Cc1ccccc1)Cc1ccc([N+](=O)[O-])cc1I,88.4%
8,CN(C)CCN=c1nc2c(c(N)n1-c1ccccc1)c(=S)n(-c1ccccc1)c(=S)n2-c1ccccc1,3.1% (active)
9,Cc1cc(C)c(CCc2cc(C)c(C)cc2C)cc1C,92.2%
10,COc1cccc(C(=O)Nc2ccc(CN3CCc4nc5cc(OC)c(OC)cc5cc43)cc2)c1,27.5%
11,ClC(Cl)(Cl)c1nc2nccnc2[nH]1,80.4%
12,CCN(CCCCCCCCCCN1CC(=O)N(CCCCCCCCCCN(CC)Cc2ccccc2OC)CC1=O)Cc1ccccc1OC,-74.8% (active)
13,O=C1OCC2=C1C(c1cccc(Cl)c1)c1cc3c(cc1N2CCO)OCO3 (stereo not given),45.1%
14,CCCC1(CC(=O)O)OCCc2c1[nH]c1ccccc21 (stereo not given),86.4%
15,COc1cc(NC(=O)CSc2nc3ccccc3c(=O)n2CCc2ccccc2)cc(OC)c1OC,-63.2% (active)
16,CCN(CC)CCSCCCNc1c2ccc(Cl)cc2nc2ccc(OC)cc12,-29.1% (active)
17,Oc1[nH]c2cc(Cl)ccc2c1/C=c1/ccc2c(c1)N=C(c1cc(F)cc(F)c1)N=2,43.3%
18,c1ccc(CO[C@H]2CO[C@H]3[C@@H]2OC[C@H]3OCc2ccccc2)cc1,72.1%
19,COc1ccc(Cl)cc1C(=O)Nc1nc2ccc(Cl)cc2s1,58.2%
20,CCN(CC)CCNC(=O)c1ccc(NC(C)=O)cc1,98.3%

row,SMILES,growth
1,O=C(Nc1cccc(-n2cc(-c3ccncc3)c(-c3cc(O)cc(Cl)c3)n2)c1)c1cc(C(F)(F)F)cc(C(F)(F)F)c1,49.1%
2,O=C(Nc1cccc(-n2cc(-c3ccncc3)c(-c3ccc(O)c(Cl)c3)n2)c1)c1ccc(Cl)c(Cl)c1,36.3%
3,c1ccc(CNc2ncnc3scc(-c4cccs4)c23)nc1,47.7%
4,CC(C)(C#N)Nc1ccccc1,103%
5,CC(=O)c1nc2ccccc2n1CCN1CCN(C)CC1,53.1%
6,COc1ccc(OC)c(NC(=O)c2sc3nc4c(cc3c2N)C(=O)CCC4)c1,84.7%
7,CC(=O)CSC(C)=O,91.3%
8,COc1ccc(-c2nn(-c3cccc(NC(=O)Nc4cc(C(F)(F)F)cc(C(F)(F)F)c4)c3)cc2-c2ccncc2)cc1Cl,-11.6% (active)
9,COc1ccc2c(c1)O/C(=C\c1ccc([N+](=O)[O-])o1)C2=O,-73.5% (active)
10,O=C(CCCCCCC(=O)Nc1cccnc1)NO,30.3%
11,CC(C)=NNc1ncnc2c1ncn2C1OC(CO)C(O)C1O (stereo not given),-3.29% (active)
12,COc1ccc(Oc2nc(NC3CCCC3)nc(Sc3ccc(OC)cc3)n2)cc1,57.5%
13,Cc1cc(C)c(NC(=O)c2sc3nc4c(cc3c2N)C(=O)CCC4)c(C)c1,56.9%
14,Cc1ccc(S(=O)(=O)OCCN(CCOS(=O)(=O)c2ccc(C)cc2)c2c[nH]c(=O)[nH]c2=O)cc1,82.8%
15,COc1cc(-c2cc(/C=C/C(=O)c3ccc(N)cc3)[nH]n2)cc(OC)c1OC,6% (active)
16,Nc1nc(N=Nc2ccc(O)cc2)cc(=O)[nH]1,93.6%
17,O=C(C[P+](c1ccccc1)(c1ccccc1)c1ccccc1)C[P+](c1ccccc1)(c1ccccc1)c1ccccc1,-98.2% (active)
18,CCCCOc1ccc(NC(=O)Nc2nnc(C)s2)cc1,87%
19,COc1ccc(-c2cc(/C=C3\C(=O)Nc4ccc(OC)cc43)[nH]n2)cc1,40.6%
20,C/C(=N\Nc1nc2ccccc2s1)c1ccncn1,19.8%
